Rab9 prom act – activators of Rab9 promoter; AID 485297; Potency, µM (highest dose often 9.22 µM), without a hit: top-dose activation, negative = inhibition, hits mostly activators; 320,000 compounds, 2.8% hits; Huh7 Rab9 promoter-luciferase reporter, luminescence, 24 h; note: % of control where 0% means no effect; nearly all actives have a fitted effect of over 60% in size
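Measured in stably transfected Huh7 cells bearing a Rab9 promoter–luciferase construct: 24 h compound treatment at 37 °C, followed by luminescence detection.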
ELG1 repair inh – inhibitors of ELG1-dependent DNA repair in HEK293T cells; HEK293T ELG1-luciferase reporter, luminescence, 16 h; DNA damage induced by 5-fluorouridine; Potency, µM (doses to about 46.1 µM), for inactives: at the top dose activity change, negative = inhibition, usual class: inhibitors; 330,000 compounds, 2.3% hits; note: % is set by controls: 0 for no effect and ±100 for the full control effect; nearly all actives have a fitted effect of over 55% in size
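In this reporter screen, reduction of luminescence relative to DMSO vehicle indicated activity. Compounds and 5-fluorouridine were added together to 2,000 cells per well, incubated for 16 hr at 37 °C, then developed with ONE-Glo.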
SMN2 splice enh – increases expression of the SMN2 splice variant. AID 1458. 210,000 compounds, 2.8% hits. HEK293 SMN2-luciferase splicing reporter, luminescence, 30-36 h. Potency, µM (doses to about 46.1 µM), inactives show top-dose activity change, positive = activation, actives largely listed as activators; note: % of control where 0% means no effect; nearly all actives have a fitted effect of over 55% in size
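qHTS luciferase splicing reporter: luminescence rises when SMN2 exon 7 is included in transfected HEK293 cells. Compound exposure lasted 30-36 h at 37C, with 4.5 mM final sodium butyrate as control, followed by a ONE-Glo read.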
ELG1 genotoxic – induces genotoxicity in HEK293T cells with luciferase-tagged ELG1; HEK293T ELG1-luciferase reporter, luminescence, 16 h; Potency, µM (series often up to 46 µM), inactives show at the top dose activity change, positive = activation, most hits filed as activators; 330,000 compounds, 1.3% hits; AID 504466; note: % of control where 0% means no effect; nearly all actives have a fitted effect of over 60% in size
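Luminescence read-out: rising ELG1-luciferase signal, reflecting elevated ELG1 protein under genetic stress, flags genotoxic compounds. Cells were treated for 16 hr at 37 °C before ONE-Glo detection.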
NPC1 promoter act – activates the NPC1 promoter. Potency, µM (doses to about 9.22 µM), for inactives: top-dose activation, usual class: activators. 320,000 compounds, 2.4% hits. Huh7 NPC1 promoter luciferase reporter, 24 h; note: % of control where 0% means no effect; nearly all actives have a fitted effect of over 60% in size
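Luminescence from an NPC1 promoter-driven luciferase reporter in stably transfected Huh7 cells was measured after 24 h compound treatment at 37 °C, followed by 10 min ambient incubation with luciferase detection reagent.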
FLuc modulator – counter-screen for miR-21 project: firefly luciferase inhibitors or activators; P08659; purified FLuc, Km substrates, luminescence inhibition; Potency, µM (top dose mostly 57.5 µM), without a hit: top-dose activity change, negative = inhibition, hits mostly inhibitors; 360,000 compounds, 6.9% hits; AID 588342;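 note: plate controls were vehicle for no effect and reference inhibitor for full effect; nearly all actives have a fitted effect of over 55% in size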
Target sequence (P08659 whole entry, looked up): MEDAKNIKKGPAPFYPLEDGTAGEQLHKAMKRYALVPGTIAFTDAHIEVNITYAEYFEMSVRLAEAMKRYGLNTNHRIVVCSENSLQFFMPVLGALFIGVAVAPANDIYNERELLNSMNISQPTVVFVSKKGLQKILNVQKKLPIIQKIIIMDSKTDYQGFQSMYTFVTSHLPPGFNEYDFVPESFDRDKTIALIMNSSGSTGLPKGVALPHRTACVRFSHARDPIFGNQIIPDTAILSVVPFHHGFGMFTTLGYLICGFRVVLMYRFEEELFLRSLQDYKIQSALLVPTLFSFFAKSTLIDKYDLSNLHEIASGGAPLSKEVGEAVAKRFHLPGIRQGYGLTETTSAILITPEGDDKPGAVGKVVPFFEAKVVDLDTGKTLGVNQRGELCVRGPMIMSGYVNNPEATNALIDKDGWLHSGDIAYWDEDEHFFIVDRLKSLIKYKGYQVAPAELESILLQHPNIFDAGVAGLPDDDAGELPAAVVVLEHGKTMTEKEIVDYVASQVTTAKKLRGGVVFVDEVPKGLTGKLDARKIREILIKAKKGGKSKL
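Purified P. pyralis luciferase, 10 nM final, with Km-level 10 uM D-luciferin and 10 uM ATP in 50 mM Tris acetate pH 7.5, 10 mM Mg acetate, 0.01% Tween-20, 0.05% BSA; 6-point qHTS titration about 60 µM downward; luminescence read.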
The depositor's hits bear a star; ? = inconclusive; / = no result given; ! = not active in a repeat; [ ] = another dose, or the depositor's remark. Compounds with a hit are over-represented: about 9.3% of the library has one in this group of screens. Calls come from the whole dose curve; as a rule, active = well fitted curve in the direction sought with a large enough effect; inconclusive = small, poorly fitted or top-dose-only effect, or another doubt; inactive = no such curve, though single readings can be large; an effect the other way counts as inactive or inconclusive. Potency is the fitted concentration of half-maximal effect.

SMILES	Rab9 prom act	ELG1 repair inh	SMN2 splice enh	ELG1 genotoxic	NPC1 promoter act	FLuc modulator
Cc1ccc(-c2csc(C3C(N)=NC(S)=C(C#N)C34CCCCC4)n2)cc1 (stereo not given)	-3.1%	4.0%	5.8%	-7.0%	-3.0%	-0.3%
Cc1cc(Br)ccc1OCc1nc(-c2cccnc2)no1	?	?	?	20.6µM*	29.1%	?
CN(C(=O)c1ccccc1)c1nc2ccccc2s1	0.562µM*	?	4.47µM*	?	0.282µM*	0.849µM*
O=C(/C=C/c1ccccc1)NC(=S)Nc1ncccn1	-0.2%	3.5%	/	4.4%	0.9%	16.9µM*
CCCCOC(=O)c1cccc(NC(=O)/C=C/c2ccccc2Cl)c1	/	/	1.41µM*	/	/	6.75µM*
CC(=O)c1ccc(Nc2nc(N3CCOCC3)nc(N3CCOCC3)n2)cc1	18.5%	-24.3%	/	4.5%	9.0%	?
CN(C(=O)c1ccco1)c1nc2c(s1)CCCC2	0.891µM*	?	14.1µM*	?	0.708µM*	2.39µM*
COc1ccc(Nc2nc3ccccc3s2)cc1	1.41µM*	?	10µM*	?	2.51µM*	5.36µM*
COC(=O)c1ccccc1NC(=O)c1ccc2nccnc2c1	0.5%	-3.3%	0.2%	-2.3%	0.3%	-15.6%
CC(C)Cc1nc2sc3c(=O)[nH]cnc3c2c2c1CCC2	-4.3%	13.8%	-3.7%	2.3%	0.5%	3.4%
O=C(Nc1cccnc1)c1ccc(CN2CCc3ccccc3C2)cc1	-20.6%	8.2µM*	-56.4%	-7.6%	-14.4%	-17.4%
CCOc1ccccc1NC(=O)c1ccccc1-c1nc(-c2ccccc2OC)no1	6.1%	18.4µM*	/	-18.3%	2.0%	10.7µM*
CC(/C=C1\SC(=S)N(CCC(=O)Nc2cccc(C(=O)O)c2)C1=O)=C\c1ccccc1	-0.5%	3.8%	/	0.4%	-4.4%	23.9µM*
CS(=O)(=O)c1cccc(-c2csc(N3CCC(C(N)=O)CC3)n2)c1	?	?	/	9.7%	2.51µM*!	0.1%
CC(C(=O)Nc1ccc(S(N)(=O)=O)cc1)N1CCc2ccccc21 (stereo not given)	-3.7%	4.0%	18.7%	-2.6%	-7.4%	-0.7%
Nc1c(C(=O)NCCc2ccccc2)sc2nc(N3CCOCC3)c3c(c12)CCCC3	13.9%	-16.0%	-15.7%	-5.2%	-2.9%	0.0%
CC(C)(C)C1CCC(C(=O)Nc2nccs2)CC1 (stereo not given)	27.3%	?	/	-0.8%	?	?
CC1CCCN(C(=S)NCc2ccccc2)C1 (stereo not given)	0.7%	7.5%	11.8%	-2.6%	0.6%	-1.4%
O=C(c1cnc2n(c1=O)CCS2)N1CCN(c2ccccc2F)CC1	-3.1%	18.7%	10.5%	-6.2%	0.5%	7.0%
CC1(C)C2CC=C(/C=N/NC(=O)c3ccccc3O)C1C2 (stereo not given)	-2.8%	1.8%	-15.3%	-0.4%	-0.7%	7.57µM*
O=C(/C=C/c1ccc(O)c(O)c1)c1ccccc1O	-17.7%	?	/	?	-0.4%	8.49µM*
C=CCN(C(=O)Cn1c(C(=O)OC)cc2oc(C)cc21)c1ccccc1	3.1%	-0.4%	/	-4.0%	-3.9%	-1.2%
COC(=O)N/N=C/c1cccc([N+](=O)[O-])c1	-3.2%	-10.6%	/	-2.2%	-5.0%	1.1%
CN(C)c1cccc(-c2csc(N3CCC(C(N)=O)CC3)n2)c1	/	?	/	9.3%	/	/
Cc1ccc(NC(=O)c2cc3c(s2)CCCC3)cc1S(=O)(=O)Nc1ccccc1Cl	-5.4%	23.1µM*	-60.2%	-8.2%	-6.5%	16.9µM*
O=C1c2ccccc2CCC12N=NCC2c1ccc(Cl)cc1 (stereo not given)	6.8%	-5.5%	-13.3%	-0.2%	-3.9%	21.3µM*
CCOC(=O)C(=CNc1cccnc1Oc1ccc(C)c2c1CCC2)C(=O)OCC	-7.4%	14.6µM*	/	-12.9%	-7.0%	-1.2%
